Our source for the seed-corrected z-score values is PubChem BioAssay AID1159506 (National Center for Advancing Translational Sciences (NCATS), 2015).

In all, about 59,000 sequences were measured (the read-out: median about -0.00055, lowest 2% from about -2 on). Only a selection was taken, and the lowest values are over-represented in it overall.

This assay in a line: Identification of proteins required for the processing of the EWS-FLI1 nascent transcript.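 Also: robust z of luciferase light less the median z of siRNAs with the same seed.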 Conditions: TC32 Ewing sarcoma NR0B1-luc vs CMV-luc (EWS-FLI1 target promoter against control promoter), 48 h; screened at 20 nM (by protocol). An outline of the steps:
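Parallel TC32-NR0B1-luc and TC32-CMV-luc reverse transfections with 20 nM siRNA in RPMI-1640/10% FBS, luciferase measured 48 h later. Seed-adjusted z-scores from normalized, z-score-MAD transformed data; AllStars negative and siGL4 controls on each plate.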
With UUGGUUAACCAGGUUCACC against LOC390282, the seed-corrected z-score was -2.14. The result for UAUGCAGUCUGGGUAACCC against C10orf11 reads 0.746; that for UUUACGUCGUUCUUCUUCC against TXLNG, 0.0162; that for UACAGUAAUAGUGAGGCAG against GYPB, 2.32. For the sequence UCCGCUUUAACCCUGCUUC against PRDM2, the seed-corrected z-score was -0.723. UGAGUAGAUGAUCUUGUCG against GNA11 showed a seed-corrected z-score of 0.913.

AAGGUUGCUCGUUCUAUGG against CASP5 gave a seed-corrected z-score of -2.33. AUCGGCAUUAAGAAUGUAG against EIF3L displayed a seed-corrected z-score of -0.237.

In turn, UUGGGUAAAAGACAGUUGA against TKT registered a seed-corrected z-score of -0.555. The sequence AUCGGCAAAGUAAUUCUGG against NECAB3 showed a seed-corrected z-score of 0.533. As for UGUUGUAGUGGGCCAGACG against HIST1H2BG, the figure is -2.35. UUCGAUUGAAAGAAGGCCU against MYOZ1 came in with a seed-corrected z-score of -0.336. As for UGCUGAAUAGGUCCAAUCC against HERPUD1, the seed-corrected z-score is -1.46. As for AAGCUUUUUAUUGGAGUUC against ZNF852, the figure is 1.01; as for UUGACAGUUUCCAUCAGGC against PLIN3, 0.105; as for UUUGCAAUUGAGGUGAGGC against ANP32D, -0.262. As for AAGUUGGUGAUUAAUCUCC against DERL2, the figure is -0.311; as for AAAACACGUCGAAAUCUCC against RPL39, 0.834; as for UUUGUCAGAAAACGCAUCC against GPR149, -2.76. CAAGUCAUGCCAGCACUGG against LOC645852 returned a seed-corrected z-score of 0.383. The result for UUAACUGCAGGCUUAUACU against AKR1B1 reads -1.42; that for UUCGGGUCCACUGAUUUCC against CHMP4B, -1.35; that for UGGAUUGUAACCUUUCAUC against EIF2B5, -0.151. The result for UCUGUCUAAAUAACUUAUU against NAT8L reads -0.913; that for UGUCAUAUGGGCUUGCUCC against CEP250, -0.255; that for UUUGGGUAAAUAAUCCUUU against C4orf45, -1.15.

UUCUGAUUCUGCUUGUUGG against MPRIP: the seed-corrected z-score is -2.12. Turning to AUGGUGACAAUUGAACUCC against IGF1R, the seed-corrected z-score was -1.36. The result for UCACUUCCUAUUCCCAUGG against PALM3 reads -1.4; that for UAUGAUUUAAUCACCUCCU against LOC653513, 0.00911; that for UGUUAUCCGAGUAUAAUAC against PSMD12, -2.56. The sequence UCUGGAUUAUGGGUAGGCC against CHTOP came in with a seed-corrected z-score of -1.42.

Regarding UGAGUACCCAUGGUUGGAG against KY, the seed-corrected z-score was -1.24. As for UUCGUGGUCUUGCAGAAGC against LY6D, the figure is -0.178; as for AGAGUUAAAACUGGAGGCG against POU2F3, 0.349; as for UUCAGCAUAAAGACUGAUC against VPS41, -0.683. The result for UGGGUAUACAGUCAUCAUC against SLC38A9 reads -2.9; that for UACGAUGUCACCUAUAUUG against CSMD2, -0.00124; that for UUCUCGAUGCGGUCCAUCC against RILPL1, 1.36. The result for UUGGGCACAUGCUCUAAGG against SUN2 reads 1.57; that for AAUAUCCCAAUGUUCAUGC against FHDC1, -2.13. With UUUCUGUCCAGCAUAUGUA against SSU72, the seed-corrected z-score was -0.804. The result for UCGGUGUAAGGUGUCCAUG against POU2AF1 reads -0.0736; that for UGAACUUCUGGAGUCCCUC against CCDC115, 1.1. In turn, UGUAGACAAAGUACUGGGC against CNTN2 returned a seed-corrected z-score of -0.261. As for UACUGAACACUGGAAAUUC against FGFBP2, the figure is 1.53; as for UUAGUCCAGAGGUUUCAUC against PCAT18, -0.77; as for UUGCUUAACUACUCUGUGC against C9orf106, -11.2.

The sequence UUCCUUAAGGUGUCCCUCC against HSPA12A yielded a seed-corrected z-score of 0.369. As to UUUGGAAUCAUCCAGGAAA against C8orf82, the seed-corrected z-score was 0.192. The sequence UACGGUCACUGAUAGUUGG against CYP17A1 returned a seed-corrected z-score of -0.42. The sequence UUUAGGUACAGAAUCCCUG against HDHD3 registered a seed-corrected z-score of 0.511. The result for UGCAUAGACAAGGCAGUCG against ZNRF2 reads -2.35. AUACCUUUCAGGAUGAGGG against TMEM178A gave a seed-corrected z-score of -0.305. As for UCAGUAUGAAGAGCAACAG against MCM2, the figure is -0.317. The result for ACCUUGACCAGAAAGCUGC against C20orf27 reads -0.672. UUAUUGACACUUGUUCAAG against COX7A1 displayed a seed-corrected z-score of 0.106. The result for UAUUAGACAGAACUCUUGG against TNRC6C reads -14.8; that for UACAGCAUAAUCUCAUUUG against BPY2, 0.91.

UCCGAUACCGACAAUAACC against ADAM7 registered a seed-corrected z-score of 0.224. With UGACAUAUGAGUUCGAUGG against ZCCHC17, the seed-corrected z-score was 0.589. Sequence AUCUUGAUAGGGACCUUGG against PRAP1 gave a seed-corrected z-score of 0.654.

On to AAUAGGUGUAAGUCCGUGC against NR5A2, for which the seed-corrected z-score was -2.54. As for UCUGUCGAUAGUCUUCUCG against STIP1, the figure is 0.345; as for UUUUCGGUAACUCUGCGUG against SPEN, -0.638; as for AAAGCGACACUUAUCACCC against WRB, 0.538.
